Measured values reported in PubChem BioAssay.
Active and inactive are the calls of the source. Unless noted, no rule for the calls is given here.

Experiments:
[1] = system: XIP peptide (Xip251-270) binding; experiment: XIP fragment 251-270 binding compounds – biochemical, small-molecule microarray, fluorescence 635/667 nm, 0.1 µg/mL protein, primary screen (AID 1182); conditions: fluorescent protein binding, 635 nm, higher = more signal, called active from +8 up or from −8 down
XIP peptide (Xip251-270) = experiment: compounds binding XIP fragment 251-270 – biochemical, small-molecule microarray, fluorescence 635/667 nm, 0.5 µg/mL protein, primary screen (AID 1183); conditions: fluorescence 635 nm, higher = more signal
[2] = blood-stage malaria parasite viability loss – strain 3D7, DAPI fluorescence, 100 nL, primary screen (AID 1184);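 also: parasites grown inside human red blood cells in medium with human serum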; conditions: P. falciparum 3D7 growth, 3 d, higher = more signal
[3] = molecular target: Homeobox protein Hox-A13 (Mus musculus) (UniProt Q62424); experiment: disruptors of Hoxa13 oligonucleotide interaction – biochemical, fluorescence polarization, labeled oligonucleotide, primary screen (AID 1185); conditions: Hoxa13:DNA binding, 15 min, higher = more signal, called active from +8 up or from −8 down
[4] = blockers of DNA damage checkpoint Chk1 activation – imaging, HeLa, hydroxyurea, phospho-Chk1 antibody, percent positive cells, primary screen (AID 1186); conditions: hydroxyurea-induced phospho-Chk1 immunofluorescence imaging, higher = more signal
[5] = blockers of DNA damage checkpoint Chk1 activation – imaging, HeLa, hydroxyurea, phospho-Chk1 nuclear intensity, primary screen (AID 1187); conditions: hydroxyurea-induced phospho-Chk1 immunofluorescence imaging, higher = more signal

Homeobox protein Hox-A13 (Mus musculus), sequence (Q62424 whole entry, looked up): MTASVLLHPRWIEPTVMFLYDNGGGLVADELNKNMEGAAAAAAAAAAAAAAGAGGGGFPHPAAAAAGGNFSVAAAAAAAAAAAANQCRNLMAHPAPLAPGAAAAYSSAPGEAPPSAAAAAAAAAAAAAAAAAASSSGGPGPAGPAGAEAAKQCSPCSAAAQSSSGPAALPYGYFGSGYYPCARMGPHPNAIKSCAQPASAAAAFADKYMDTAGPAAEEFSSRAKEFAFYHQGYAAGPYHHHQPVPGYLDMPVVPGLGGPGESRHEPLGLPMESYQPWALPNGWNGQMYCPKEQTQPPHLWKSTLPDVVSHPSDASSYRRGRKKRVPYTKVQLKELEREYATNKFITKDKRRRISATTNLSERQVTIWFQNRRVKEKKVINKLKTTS

Row | SMILES | composite z-score [1] | composite z-score (XIP peptide (Xip251-270)) | z-score [2] | z-score [3] | z-score [4] | z-score [5]
1 | O=C(O)C1=CC[C@H]2C(=O)N(c3ccccc3)C(=O)[C@@H]12 | 0.688 (inactive) | 0.783 | 0.0472 | -3.04 (inactive) | -0.416 (inactive) | -0.647 (inactive)
2 | COC(=O)[C@@]1(Cc2ccccc2)[C@H]2c3cc(C(=O)N(C)C)n(Cc4nc5ccccc5[nH]4)c3C[C@H]2CN1C(=O)c1ccccc1 | 0.857 (inactive) | 0.784 | -0.542 | -1.6 (inactive) | -0.283 (inactive) | 0.0294 (inactive)
3 | COCCOC(=O)N1C(=O)[C@@]2(c3cc(C#CCCO)ccc31)[C@H](C(=O)N1CCN(c3ncccn3)CC1)[C@H]1C(=O)O[C@H](c3ccccc3)[C@H](c3ccccc3)N1[C@@H]2c1ccc(OCCO)cc1 | 0.472 (inactive) | 0.838 | -2.04 | 0.211 (inactive) | -0.0621 (inactive) | -0.0646 (inactive)
4 | CC(C)Cc1ccc(CN2CC[C@@H](NC(=O)c3ccccc3)C2)cc1 | 0.321 (inactive) | 0.447 | -1.68 | -1.52 (inactive) | -0.681 (inactive) | -0.744 (inactive)
5 | CC(C)C(=C=CC[C@H](O)c1cccc(OCCO)c1)C[C@H](O)c1ccccn1 | 0.549 (inactive) | 0.806 | -0.991 | -3.81 (inactive) | -0.428 (inactive) | 0.321 (inactive)
6 | CC(C)C[C@@H]1NC(=O)[C@H]2C[C@@H](C(=O)O)[C@@H](c3cccc(OCCO)c3)N2C1=O | 0.693 (inactive) | 0.737 | -0.404 | -2.46 (inactive) | -0.03 (inactive) | -0.134 (inactive)
7 | CCCC=C(CCC)[C@@H](NC(=O)c1ccc(C(=O)OC)cc1)c1ccc(C(=O)OC)cc1 | -0.0958 (inactive) | -0.345 | -0.685 | -2.06 (inactive) | 0.151 (inactive) | -0.745 (inactive)
8 | CCCN1C(=O)[C@@]2(c3ccc([N+](=O)[O-])cc3)CC(=O)N(C3CCCCC3)[C@@H]2c2ccc(CO)cc21 | -0.403 (inactive) | 0.107 | 0.069 | -1.26 (inactive) | 0.257 (inactive) | 0.105 (inactive)
9 | COC(=O)C1=CC(c2ccc(CO)cc2)=CC(C2CC2)N(Cc2cc3c(cc2Br)OCO3)C=C1C(=O)OC (configuration not stated) | 1.59 (inactive) | 0.859 | -2.29 | -5.19 (inactive) | 0.0404 (inactive) | -0.0211 (inactive)
10 | C=C(C(=O)CC[C@@H](OC(=O)c1ccccc1-c1ccccc1C(=O)O)c1ccc(OCCO)cc1)C(C)C | -0.206 (inactive) | 0.568 | -2.12 | -5.47 (inactive) | 0.468 (inactive) | 0.59 (inactive)
11 | COC(=O)C1=CC(CCCO)=CC(c2ccc(CN3CCCC3)cc2)N(C)C=C1C(=O)OC (configuration not stated) | 0.736 (inactive) | 0.873 | 0.34 | -6.09 (inactive) | -0.118 (inactive) | -0.428 (inactive)
12 | CC(=O)NCCCC[C@@H]1NC(=O)[C@H]2C[C@@H](C(=O)O)[C@@H](c3cccc(OCCO)c3)N2C1=O | 1.31 (inactive) | 0.806 | -0.48 | -2.31 (inactive) | 0.165 (inactive) | -0.347 (inactive)
13 | COCCOC(=O)N1C(=O)[C@@]2(c3cc(C#CCCO)ccc31)[C@H](c1ccc(O)cc1)N1[C@H](c3ccccc3)[C@H](c3ccccc3)OC(=O)[C@H]1[C@@H]2C(=O)NC[C@H](O)c1ccccc1 | 0.395 (inactive) | 0.859 | 0.0019 | -2.51 (inactive) | 0.0615 (inactive) | 0.345 (inactive)
14 | CN1C(=O)C2C(C1=O)C1C=C(CCCO)C2C(C2CC2)N1C (configuration not stated) | 0.58 (inactive) | 0.591 | 0.119 | -6.6 (inactive) | -0.0182 (inactive) | 0.162 (inactive)
15 | COC(=O)[C@@]1(Cc2ccc(F)cc2)[C@H]2c3cc(C(=O)N(C)C)n(Cc4ccc(C(F)(F)F)nc4)c3C[C@H]2CN1C(=O)c1ccccc1 | 0.338 (inactive) | 0.64 | -1.68 | -3.87 (inactive) | 0.93 (inactive) | 0.563 (inactive)
16 | Cc1cccc([C@H]2C[C@H]3C(Br)=C[C@@]2(CO)C(=O)[C@]32CO2)c1 | 1.48 (inactive) | 0.137 | 1.54 | -1.41 (inactive) | -0.272 (inactive) | -0.557 (inactive)
17 | CN1C(=O)C2C=CC(C(O)c3ccc(I)cc3)N(N(c3ccccc3)c3ccccc3)C2C1=O (configuration not stated) | 0.157 (inactive) | 0.348 | 0.387 | -1.5 (inactive) | -0.839 (inactive) | -1.1 (inactive)
